This note sets out measurements from PubChem BioAssay (Tox21).

Structures are written as SMILES. A number with no mark means an inactive call. Results filed as inconclusive are left out. The source made the active and inactive calls. Unless noted, calls follow the shape of the full dose curve.

The nature of test [1]: Nuclear factor erythroid 2-related factor 2/antioxidant responsive element (Nrf2/ARE) small molecule agonists: qHTS cell viability counter screen in human keratinocytes (AID 1919968; active = well fitted curve in the direction sought with a large enough effect in the repeat runs; an effect the other way counts as inactive or inconclusive; also: nearly all actives have a fitted effect of over 55% in size; also: potency is read from the fitted curve at half-maximal effect). The gist of the method:
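CellTiter-Fluor fluorescence, read 1 h after reagent, gave viability in the same wells as the ARE-luciferase assay. KeratinoSens cells (1,500/well) had 23 h compound exposure at 37 C/5% CO2 following 5 h plating.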
Background: qHTS replaces the single test concentration by a dilution series.

Test [2] can be described thus: Nuclear factor erythroid 2-related factor 2/antioxidant responsive element (Nrf2/ARE) small molecule agonists: luciferase reporter gene qHTS assay in human keratinocytes (AID 1919969). Also: nearly all actives have a fitted effect of over 35% in size. Also: potency is read from the fitted curve at half-maximal effect. A general note: Reporter assays use an easily measured gene product as a stand-in for the process of interest.
The target in test [3] is Gonadotropin-releasing hormone receptor (Homo sapiens) (UniProt P30968). Put plainly: Human gonadotropin-releasing hormone receptor (GnRHR) small molecule agonists, calcium flux assay in GnRHR-HEK293 cells (AID 1920063). Also: nearly all actives have a fitted effect of over 35% in size. Put shortly:
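Agonist mode: compounds at 15 concentrations, in triplicate, went onto calcium dye-loaded GnRHR-HEK293 cells. Intracellular calcium was then followed as 480/540 nm fluorescence at 1 s intervals over 3 min.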

Test [4] addresses KiSS-1 receptor (Homo sapiens) (UniProt Q969F8). Put plainly: Human kisspeptin (KISS1R) small molecule agonists, calcium flux assay in KISS1R-HEK293 cells (AID 1920064; active = well fitted curve in the direction sought with a large enough effect in the repeat runs; an effect the other way counts as inactive or inconclusive). The gist of the method:
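Agonist mode: intracellular calcium rise tracked at 1 s intervals over 3 min (480/540 nm) immediately after compound addition to dye-loaded KISS1R-HEK293 stable cells. Each compound tested at 15 concentrations in triplicate.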
In general terms: Calcium assays in cells follow changes in intracellular calcium, usually with a dye or a luminescent sensor.

A short description of test [5]: G protein-coupled receptor (GPCR) small molecule agonists, calcium flux assay: HEK293 wild type cell line counter screen (AID 1920065). Put shortly:
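Calcium flux counter screen: compound added in agonist mode at 15 concentrations in triplicate to dye-loaded parental HEK293 cells. Fluorescence (480/540) read kinetically for 3 min; ATP served as positive control.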

A short description of test [6]: p53 small molecule agonists, cell-based qHTS assay with rat liver microsomes: qHTS cell viability counter screen (AID 1963580). Also: nearly all actives have a fitted effect of over 45% in size. Put shortly:
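Luminescent ATP readout (CellTiter-Glo, 30 min at room temperature) reports viability of p53RE-bla HCT-116 cells after 16 h at 37 C with test compounds under metabolic activation by rat liver microsomes and NADPH at 0.5 mg/mL final each.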

Test [7] can be described thus: p53 small molecule agonists, cell-based qHTS assay: qHTS cell viability counter screen (AID 1963581). Also: nearly all actives have a fitted effect of over 45% in size. The gist of the method: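 Counter screen read by CellTiter-Glo luminescence (ATP content, 30 min at room temperature), run in the same wells as the beta-lactamase reporter read. HCT-116 p53RE-bla cells saw compounds for 16 h at 37 C.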
Test [8] can be described thus: p53 small molecule agonists, cell-based qHTS assay (AID 1963582; active = well fitted activation curve with a large enough effect in the signal ratio in the repeat runs, not every such curve was filed as active; the % refers to the signal ratio). The gist of the method: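 Read-out is beta-lactamase FRET fluorescence after 2 h at room temperature with LiveBLAzer B/G substrate. p53 response element-bla cells were treated 16 h at 37 C with compounds in DMSO, added 5 h after seeding.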
Test [9] addresses 5-hydroxytryptamine receptor 2A (Homo sapiens) (UniProt P28223). Nature of the test: 5-hydroxytryptamine receptor 2A (HTR2A) small molecule antagonists, cell-based qHTS assay (AID 1963586). Also: nearly all actives have a fitted effect of over 45% in size. The gist of the method: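 CHO cells stably expressing human HTR2A were plated for 18 h at 37 C, then loaded with calcium dye for 1 h. Compounds were preincubated 5 min at room temperature before DOI (4 nM solution) was added. Kinetic fluorescence was read for 3 min.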

The target is the same in test [10]. Nature of the test: 5-hydroxytryptamine receptor 2A (HTR2A) small molecule agonists, cell-based qHTS assay (AID 1963587). Also: nearly all actives have a fitted effect of over 30% in size. Put shortly:
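HTR2A-CHO cells, plated 18 h at 37 C/5% CO2, dye-loaded 1 h at 37 C; compounds in DMSO added by pin tool (agonist mode). Intracellular calcium flux read as kinetic fluorescence on FDSS over 2 min at 1 s intervals.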

In test [11] the target is Muscarinic acetylcholine receptor M1 (Homo sapiens) (UniProt P11229). Nature of the test: Cholinergic receptor muscarinic 1 (CHRM1) small molecule antagonists, cell-based qHTS assay (AID 1963588). Also: nearly all actives have a fitted effect of over 40% in size. Put shortly: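 Compounds were tested at 15 concentrations in three independent runs. Dye-loaded CHRM1-CHO cells were exposed 5 min at room temperature before stimulation by acetylcholine added at 50nM. Intracellular calcium was read kinetically on FDSS for 3 min.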

The target is the same in test [12]. Nature of the test: Cholinergic receptor muscarinic 1 (CHRM1) small molecule agonists, cell-based qHTS assay (AID 1963589). Also: nearly all actives have a fitted effect of over 35% in size. The gist of the method:
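Agonist-mode calcium-flux screen: compounds at 15 concentrations, three independent runs, were pin-transferred onto dye-loaded human CHRM1-CHO cells. Fluorescence was then recorded kinetically every second over minutes.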

Test [13] can be described thus: cAMP Responsive Elements (CRE) small molecule agonists, cell-based qHTS assay (AID 1963590). The gist of the method:
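Agonist mode: compound added to CRE-bla HEK 293T cells (2,000/well, 18 h after plating) for 3 h at 37 C/5% CO2. Reporter activity detected via FRET beta-lactamase substrate, 2 h room-temperature loading.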

Test [14] can be described thus: cAMP Responsive Elements (CRE) small molecule antagonists, cell-based qHTS assay (AID 1963591; active = well fitted inhibition curve with a large enough effect in the signal ratio in the repeat runs, not every such curve was filed as active; the % refers to the signal ratio). The gist of the method: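 Antagonist mode: compounds are added alongside the adenylyl cyclase activator NKH477 (0.25 uM final) to CRE-bla HEK293T cells for 3 h. LiveBLAzer FRET substrate, 2 h at room temperature, reports bla expression.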
For test [15], the target named is Beta-2 adrenergic receptor (Homo sapiens) (UniProt P07550). Put plainly: Adrenergic beta2 receptor (ADRB2) small molecule antagonists, cell-based qHTS assay (AID 1963592). Also: series mostly up to about 92 µM; nearly all actives have a fitted effect of over 50% in size. Put shortly: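 Assay format: CHO-ADRB2 cells, 18-20hr seeding at 37C/5% CO2, then compound plus 1nM isoproterenol agonist mix for 0.5hr RT. Homogeneous time-resolved fluorescence cAMP detection after 1hr, expressed as 665/615 nm ratio.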

For test [16], the target named is D(2) dopamine receptor (Homo sapiens) (UniProt P14416). Nature of the test: Dopamine D2 receptor (DRD2) small molecule agonists, cell-based qHTS assay (AID 1963594). Also: nearly all actives have a fitted effect of over 35% in size. The gist of the method:
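HEK293 cells stably expressing DRD2 were cultured 24 h at 37 C, then given Ro20-1724 (0.1 mM final) and compounds for 10 min at room temperature. NKH477 (200nM) was then added for 30 min. cAMP was read by HTRF.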

For test [17] the target is unchanged. Put plainly: Dopamine D2 receptor (DRD2) small molecule antagonists, cell-based qHTS assay (AID 1963595; active = well fitted inhibition curve with a large enough effect in the signal ratio in the repeat runs, with a control signal flat; the % refers to the signal ratio). Put shortly: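 HEK293 cells stably expressing DRD2 were preincubated with 0.1 mM Ro20-1724, then with compound for 10 min at room temperature. Cells were stimulated with 200 nM NKH477 plus 12 nM quinpirole for 30 min, and cAMP was read by HTRF.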
A short description of test [18]: p53 small molecule agonists, cell-based qHTS assay with human liver microsomes: qHTS cell viability counter screen (AID 1963579). Also: nearly all actives have a fitted effect of over 45% in size. Put shortly: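 HLM-supplemented (0.5 mg/mL final) and NADPH-supplemented (0.5 mg/mL final) p53RE-bla cultures, 4,000 cells per well, were dosed with compounds in DMSO for 16 h at 37 C; luminescent ATP detection (CellTiter-Glo, 30 min, room temperature) quantified surviving cells.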

The target in test [19] is Beta-2 adrenergic receptor (Homo sapiens) (UniProt P07550). Put plainly: Adrenergic beta2 receptor (ADRB2) small molecule agonists, cell-based qHTS assay (AID 1963593).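 Also: CHO cells stably overexpressing human ADRB2.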 The gist of the method:
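CHO cells stably over-expressing ADRB2 were plated overnight at 37C, then dosed with compounds plus a stimulation mix containing 100uM IBMX and 25uM Ro-20-1724 for 0.5hr at room temperature. cAMP was measured by HTRF competition, 1hr.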

The nature of test [20]: p53 small molecule agonists, cell-based qHTS assay with rat liver microsomes (AID 1963578). Put shortly:
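Compound in DMSO added to p53RE-bla cells 5 h post-plating; rat microsomes/NADPH 0.5 mg/mL final; 16 h, 37 C; LiveBLAzer 2 h RT.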
% is scaled to controls: 0 for no effect and ±100 for the full control effect.

Sequence of Beta-2 adrenergic receptor (Homo sapiens) (P07550 whole entry, looked up): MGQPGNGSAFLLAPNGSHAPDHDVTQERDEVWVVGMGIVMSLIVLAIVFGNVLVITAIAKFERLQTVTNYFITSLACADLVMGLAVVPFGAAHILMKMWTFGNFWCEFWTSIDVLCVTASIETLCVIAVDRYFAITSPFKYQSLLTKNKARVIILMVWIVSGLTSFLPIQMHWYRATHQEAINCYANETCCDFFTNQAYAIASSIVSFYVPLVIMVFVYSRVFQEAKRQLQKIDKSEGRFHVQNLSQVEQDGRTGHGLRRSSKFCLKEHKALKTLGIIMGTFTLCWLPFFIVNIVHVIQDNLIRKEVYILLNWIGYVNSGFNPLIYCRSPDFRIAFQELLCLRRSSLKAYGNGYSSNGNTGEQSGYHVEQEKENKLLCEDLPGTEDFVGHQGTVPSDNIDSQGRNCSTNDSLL
Sequence of 5-hydroxytryptamine receptor 2A (Homo sapiens) (P28223 whole entry, looked up): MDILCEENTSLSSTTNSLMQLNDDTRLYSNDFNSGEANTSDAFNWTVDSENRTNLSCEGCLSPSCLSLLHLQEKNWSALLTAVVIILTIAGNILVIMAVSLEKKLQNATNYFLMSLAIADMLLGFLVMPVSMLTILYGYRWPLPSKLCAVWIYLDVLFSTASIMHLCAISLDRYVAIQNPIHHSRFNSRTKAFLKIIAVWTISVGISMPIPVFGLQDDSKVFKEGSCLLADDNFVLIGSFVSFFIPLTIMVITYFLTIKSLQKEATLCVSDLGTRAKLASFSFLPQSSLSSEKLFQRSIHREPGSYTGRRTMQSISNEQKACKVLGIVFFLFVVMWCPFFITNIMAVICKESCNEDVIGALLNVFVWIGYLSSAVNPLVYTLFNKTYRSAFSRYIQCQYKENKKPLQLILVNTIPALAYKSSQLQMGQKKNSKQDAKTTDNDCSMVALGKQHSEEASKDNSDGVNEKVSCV
Sequence of KiSS-1 receptor (Homo sapiens) (Q969F8 whole entry, looked up): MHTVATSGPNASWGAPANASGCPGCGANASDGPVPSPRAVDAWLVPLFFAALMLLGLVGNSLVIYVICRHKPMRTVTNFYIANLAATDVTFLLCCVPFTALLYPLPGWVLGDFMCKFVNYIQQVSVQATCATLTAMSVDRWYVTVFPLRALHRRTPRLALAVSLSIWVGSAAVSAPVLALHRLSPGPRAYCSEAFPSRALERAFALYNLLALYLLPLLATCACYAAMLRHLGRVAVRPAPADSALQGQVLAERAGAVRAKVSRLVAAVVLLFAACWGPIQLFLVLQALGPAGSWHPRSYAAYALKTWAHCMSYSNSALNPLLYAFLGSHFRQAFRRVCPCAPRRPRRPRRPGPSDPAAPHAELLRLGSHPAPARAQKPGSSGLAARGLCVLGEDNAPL
Sequence of Gonadotropin-releasing hormone receptor (Homo sapiens) (P30968 whole entry, looked up): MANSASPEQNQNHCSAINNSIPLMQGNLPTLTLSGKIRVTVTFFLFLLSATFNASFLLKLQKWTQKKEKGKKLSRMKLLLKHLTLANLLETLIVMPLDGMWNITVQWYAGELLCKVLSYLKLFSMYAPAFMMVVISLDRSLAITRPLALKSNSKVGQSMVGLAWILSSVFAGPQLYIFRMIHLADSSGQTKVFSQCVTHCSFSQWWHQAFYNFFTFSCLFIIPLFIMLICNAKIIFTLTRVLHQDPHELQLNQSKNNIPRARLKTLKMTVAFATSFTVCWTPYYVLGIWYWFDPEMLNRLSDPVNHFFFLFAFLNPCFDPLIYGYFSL
Sequence of Muscarinic acetylcholine receptor M1 (Homo sapiens) (P11229 whole entry, looked up): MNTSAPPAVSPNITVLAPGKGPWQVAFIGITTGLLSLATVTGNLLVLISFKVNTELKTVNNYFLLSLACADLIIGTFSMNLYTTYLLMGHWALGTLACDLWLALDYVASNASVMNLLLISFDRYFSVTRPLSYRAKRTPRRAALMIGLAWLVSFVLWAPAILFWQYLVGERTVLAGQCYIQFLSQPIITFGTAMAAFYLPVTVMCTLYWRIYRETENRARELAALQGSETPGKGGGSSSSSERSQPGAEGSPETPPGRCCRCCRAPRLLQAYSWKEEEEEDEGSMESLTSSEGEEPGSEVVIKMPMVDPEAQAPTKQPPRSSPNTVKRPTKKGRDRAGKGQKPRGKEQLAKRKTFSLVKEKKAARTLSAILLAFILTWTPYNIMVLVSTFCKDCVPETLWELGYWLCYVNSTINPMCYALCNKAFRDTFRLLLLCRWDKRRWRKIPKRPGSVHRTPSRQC
Sequence of D(2) dopamine receptor (Homo sapiens) (P14416 whole entry, looked up): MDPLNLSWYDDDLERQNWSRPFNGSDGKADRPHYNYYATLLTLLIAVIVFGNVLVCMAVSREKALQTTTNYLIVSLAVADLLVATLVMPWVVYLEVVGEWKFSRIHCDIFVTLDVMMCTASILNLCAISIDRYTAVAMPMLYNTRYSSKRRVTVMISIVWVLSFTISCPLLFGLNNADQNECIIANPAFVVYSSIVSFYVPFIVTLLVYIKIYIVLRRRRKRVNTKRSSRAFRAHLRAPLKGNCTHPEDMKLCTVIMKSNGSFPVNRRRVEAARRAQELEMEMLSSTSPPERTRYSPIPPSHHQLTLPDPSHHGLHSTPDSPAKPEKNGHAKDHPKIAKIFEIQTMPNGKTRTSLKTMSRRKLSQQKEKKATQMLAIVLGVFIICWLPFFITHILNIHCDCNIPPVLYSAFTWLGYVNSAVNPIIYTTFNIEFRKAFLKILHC

On to `S=C(SSSSSSC(=S)N1CCCCC1)N1CCCCC1`, for which the Potency in [1] was 134 nM (active). The activity, positive = activation in test [2] was -39.1% [at 19 µM]. In [3], the activity change was 9.84% [at 11.8 µM, hits give high values]. Besides, the activation in test [4] is 1.75% [at 15.8 µM]; in test [5], 0.115% [at 11.8 µM]; in [8] it was -6.37% [at 13.5 µM]; in [10], 13.8% [at 15.9 µM]; in [12], 2.41% [at 15.8 µM]; in [13], -0.287% [at 19 µM]. The activation in test [16] was -0.326% [at 19 µM]. The activity change, negative = cytotoxicity is -21.4% [at 13.5 µM] in [6] and 9.63% [at 13.5 µM] in test [7]. Moreover, the activity, negative = inhibition in [9] was -4.42% [at 12.7 µM]; in test [11] it was -12.9% [at 12.6 µM]. Also, the values for the activity change, negative = inhibition in test [14], in [15] and in test [17] were -25.4% [at 18.9 µM], 8.1% [at 19 µM] and 1.15% [at 18.9 µM], respectively.

As for `O=c1[nH]c(=O)c2[nH]c(=O)[nH]c2[nH]1`, the activity change, negative = cytotoxicity in test [1] was 13.3% [at 8.39 µM]; in test [18], -5.03% [at 5.99 µM]; in [6], -22.6% [at 5.99 µM]; in test [7], -12.2% [at 5.99 µM]. The activity, positive = activation in [2] was 2.42% [at 8.39 µM]. Besides, the activity change in test [3] was -0.425% [at 5.22 µM, hits give high values]. Further, the activation in test [4] is -0.365% [at 6.97 µM]; in test [5], 1.57% [at 5.23 µM]; in test [10] it was -9.75% [at 7.02 µM]; in test [12], -0.246% [at 6.97 µM]; in test [13], 1.51% [at 8.39 µM]; in test [19], 11.5% [at 8.39 µM]. The activation in test [16] is 0.309% [at 8.39 µM]. Besides, in [11], the activity, negative = inhibition is 3.65% [at 5.58 µM]. For the same compound, the activity change, negative = inhibition in test [14] was -5.1% [at 8.39 µM]; in [15], -4.56% [at 8.39 µM]; in [17], -2.53% [at 8.38 µM].

Regarding `c1ccc2c(CC3=NCCN3)cccc2c1`, the Potency entry in test [1], in test [2], in test [3], in [20], in test [18] and in test [6] was “inactive” in each case. Further, the Potency entry in [7], in test [8], in test [10], in [12], in [13] and in test [14] was “inactive” in each case. In addition, the Potency entry in test [15], in test [19], in test [16] and in [17] was “inactive” each time. Further, the outcome in test [4] was inactive.

In the case of `N#Cc1ccc(C/C(=N/NC(=O)Nc2ccc(OC(F)(F)F)cc2)c2cccc(C(F)(F)F)c2)cc1`, the Potency result in [1], in test [2], in test [3], in test [20], in test [18] and in test [6] was “inactive” in each case. Further, the Potency entry in test [7], in test [9], in test [12], in test [14], in [15] and in [16] was “inactive” each time. Moreover, the Potency result in test [17] is “inactive”. Also, in test [4], the result was inactive.

As to `Nc1cccc(S(=O)(=O)c2cccc(N)c2)c1`, the Potency entry in test [1], in test [2], in test [3], in test [20], in test [18] and in test [6] was “inactive” each time. The Potency entry in test [7], in test [9], in test [10], in test [11], in test [12] and in test [13] was “inactive” throughout. The Potency entry in test [15] and in test [19] was “inactive” each time. Further, the result in [4] was inactive.

For `O=c1[nH]cnc2ccccc12`, the Potency result in [1], in test [3], in test [20], in [18], in test [6] and in test [7] was “inactive” in each case. Further, the Potency result in test [9], in test [10], in test [11], in [12], in test [13] and in test [15] was “inactive” each time. The Potency entry in test [19], in test [16] and in [17] was “inactive” throughout. Moreover, the Potency in [2] is 63.1 nM (active). In addition, in [4], the result was inactive.

Consider `O=C(CCCCCCCCc1cccnc1)N1CCC(C=C(c2ccccc2)c2ccccc2)CC1`, for which, in test [1], the Potency was 15400 nM (active). Moreover, the Potency entry in test [2], in [3], in test [20], in test [18], in test [6] and in test [7] was “inactive” each time. The Potency entry in [9], in test [10], in test [12], in test [14], in test [15] and in test [16] was “inactive” in each case. Besides, in test [4], the outcome was inactive.
